# Sampled rows, rich in hits. Any-hit rate of the full collection: about 15%.
# Pf growth 96h: P. falciparum growth inhibition at 96 hours. 6.9% of 320,000 active. P. falciparum luciferase reporter growth, 96 h. Potency, µM (top dose mostly 28.7 µM), inactives show at the highest dose activity change, negative = inhibition, most hits filed as inhibitors. AID 504834; also: potency is read from the fitted curve at half-maximal effect; % is scaled to controls: 0 for no effect and ±100 for the full control effect
#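 Two-generation exposure (96 h) targets delayed-death phenotype. Reporter parasites carrying integrated firefly luciferase, in red cells at 2% hematocrit and 0.05% parasitemia final, kept at 37 C, 5% CO2; luminescence loss indicates inhibition.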
# HCV inh: blocks hepatitis C virus | 3.4% of 340,000 active | Huh7.5.1 HCVcc-Cre infection, luciferase reporter, 44 h | Potency, µM (highest dose often 41.8 µM), inactives show top-dose activity change, negative = inhibition, usual class: inhibitors; also: potency is read from the fitted curve at half-maximal effect; % is scaled to controls: 0 for no effect and ±100 for the full control effect
#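 1,000 cells/well; 4 h culture; + compound; + HCVcc-Cre (~0.5 moi); 44 h; luciferase substrate, RT 15 min; read 15 sec.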
# SARS PLpro yeast: inhibitors of SARS-CoV papain-like protease in yeast; S. cerevisiae expressing SARS-CoV PLpro, growth rescue; Potency, µM (titrated, usually from 32.9 µM), for inactives: top-dose activity, positive = growth rescue, usual class: activators; 0.19% of 330,000 active; AID 485353; calls by dose curve; also: potency is read from the fitted curve at half-maximal effect; 0% is about no effect; nearly all actives have a fitted effect of over 55% in size
# Sm TGR block: inhibitors of Schistosoma mansoni thioredoxin glutathione reductase | 3% of 360,000 active | Potency, µM (doses to about 114 µM), inactives show top-dose activity change, negative = inhibition, most hits filed as inhibitors | purified TGR, DTNB reduction, TNB absorbance 405 nm; also: potency is read from the fitted curve at half-maximal effect; % is scaled to controls: 0 for no effect and ±100 for the full control effect; nearly all actives have a fitted effect of over 60% in size
#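 First, TGR (20 nM dispensed) and NADPH were mixed with compound. Second, a 15 min room-temperature incubation followed. Third, further NADPH and then DTNB were added to start the reaction. Finally, TNB absorbance was monitored kinetically.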
# HCMV antiviral: blocks human cytomegalovirus replication; HFF cells, HCMV-luciferase reporter, 72 h; stronger effect = lower value; activity change, negative = inhibition, % at 57.5 µM; 4.5% of 410,000 active; AID 1259415; in the data active = activity change below about -60%; inconclusive = no clear call, values can overlap the other calls; inactive = above about -39%; also: % is scaled to controls: 0 for no effect and ±100 for the full control effect
#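 Human foreskin fibroblasts infected with luciferase-reporter HCMV at MOI 1 PFU/cell, compounds at two doses. Luciferase measured 72 h post infection; normalized to buffer-only basal and Salinomycin (10uM) controls.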
# Pf growth 48h: inhibits P. falciparum growth in the first generation, 48 h. Potency, µM (top dose mostly 28.7 µM), for inactives: top-dose activity change, negative = inhibition, actives largely listed as inhibitors. 5.9% of 310,000 active. P. falciparum luciferase growth in erythrocytes, 48 h; also: potency is read from the fitted curve at half-maximal effect; % is scaled to controls: 0 for no effect and ±100 for the full control effect
#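 Read-out is firefly luciferase luminescence from an integrated reporter in P. falciparum, so falling signal marks reduced parasite growth. Infected erythrocytes were at 2% hematocrit and 0.1% parasitemia (final) in Albumax-supplemented RPMI 1640.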
# The depositor's hits bear a star; ? = inconclusive; . = no result given; [ ] = another dose, or the depositor's remark. Unless noted, calls follow the shape of the dose curve; as a rule, active = well fitted curve in the direction sought with a large enough effect; inconclusive = small, poorly fitted or top-dose-only effect, or another doubt; inactive = no such curve, though single readings can be large; an effect the other way counts as inactive or inconclusive.
SMILES,Pf growth 96h,HCV inh,SARS PLpro yeast,Sm TGR block,HCMV antiviral,Pf growth 48h
COc1ccc(NC(=O)CSc2nc3c(oc4ccccc43)c(=O)n2-c2ccc(C)c(C)c2)cc1,.,.,.,-1%,-7,.
COc1cc2c(cc1OC)C(COc1ccc([N+](=O)[O-])cc1)NCC2 (stereo unspecified),9%,?,-1%,-29%,2,13%
COC(=O)c1cn(-c2ccc(Cl)cc2)c(=O)c2ccccc12,.,?,-18%,-11%,-14,2.9µM*
COc1ccc(-c2c(C#N)c(SCC(=O)c3cc4ccccc4oc3=O)nc(C)c2C(=O)Nc2ccccc2)cc1,12µM*,?,-10%,-3%,63,?
Cc1ccc(C)c(NC(=S)NCCN(C2CCCCC2)C2CCCC2)c1,?,?,-2%,-32%,-38,10µM*
COc1ccccc1C(=O)NCCC(=O)NCC(c1ccco1)N1CCCC1 (stereo unspecified),12µM*,6%,1%,-15%,-30,-27%
CCc1cnc2c(c1SCCC(C)C)c(=O)n(C)c(=O)n2C,.,.,.,-4%,0,.
COc1ccc(C2CC(c3cccs3)=NN2C(=O)CCCC(=O)O)cc1OC (stereo unspecified),.,.,.,.,1,.
COc1cc(NS(=O)(=O)c2ccc(OC)c(C)c2C)c(OC)cc1Cl,.,10µM*,-19%,6%,?,?
O=C1C2C(c3ccccc3)C=CC(c3ccccc3)C2C(=O)N1c1ccccn1 (stereo unspecified),1.3µM*,16%,-6%,-8%,6,33%
Cc1ccc(N/C=C/c2onc(C)c2[N+](=O)[O-])cc1,95%,6%,1%,4%,0,103%
COc1ccc(N(CC(=O)NCc2ccc(F)cc2)C(=O)c2snc(C(N)=O)c2N)cc1,-13%,?,16µM*,-6%,1,-6%
O=C(O)c1ccccc1C(=O)OCCCCOC(=O)c1ccccc1C(=O)O,15µM*,-1%,-1%,7%,-1,-5%
O=C(Nc1cc(S(=O)(=O)N2CCOCC2)ccc1N1CCCCC1)c1ccc(Cl)cc1,8.3µM*,?,-4%,7%,?,13µM*
CCn1c(=O)c(C(=O)NCCc2ccc(OC)c(OC)c2)c(O)c2ccccc21,10µM*,?,14%,17%,-8,?
COc1ccc(/C(N)=N/OC(=O)Cc2ccccc2[N+](=O)[O-])cc1,13µM*,?,-5%,-2%,15,7%
Cc1cc(C)cc(NS(=O)(=O)c2c(C)nc3scc(C)n3c2=O)c1,.,.,.,?,-6,.
CCCNC(=O)c1ccc(N2CCC3(CC2)CC(c2ccccc2)=NO3)c(NC(=O)c2ccccc2)c1,5.9µM*,-14%,-3%,-23%,-10,?
CCOc1ccc(NS(=O)(=O)c2ccc(NC(=O)C3CC3)cc2)cc1,?,?,3%,-1%,-31,4%
Cc1n[nH]c(C)c1S(=O)(=O)N1CCCC(C(=O)N2CCN(c3ccc(Cl)cc3)CC2)C1 (stereo unspecified),1%,?,5%,8%,-76*,6.6µM*
Cc1cc(=O)[nH]c(SCc2cccc3ccccc23)n1,3.7µM*,11%,-2%,0%,14,-3%
CCOC(=O)O[C@]1(C(=O)OCCl)CC[C@@H]2[C@H]3CCC4=CC(=O)C=C[C@]4(C)[C@@H]3[C@@H](O)C[C@@]21C,-21%,.,.,.,.,-19%
Cc1ccc(-c2nc(NCCN(C)C)c3ccccc3n2)cc1,-21%,-25%,0%,-28%,24,?
COc1ccc(-c2nn(C)c3sc(C(=O)Nc4cc(OC)c(OC)c(OC)c4)cc23)cc1OC,.,.,.,-6%,-98*,.
CSCCC(C(=O)Nc1c(C)cccc1C)N1CCN(c2ccc(F)cc2)CC1 (stereo unspecified),.,.,.,.,-14,.
SMILES,Pf growth 96h,HCV inh,SARS PLpro yeast,Sm TGR block,HCMV antiviral,Pf growth 48h
CC1Sc2ccc(S(=O)(=O)N3CCC(C(=O)NCC(C)c4ccccc4)CC3)cc2NC1=O (stereo unspecified),-27%,11µM*,-11%,1%,12,?
CN(C(=O)c1cc2c(s1)-c1ccc(Cl)cc1SC2)c1cccc(C(F)(F)F)c1,.,.,.,7%,-16,.
CCc1ccc(CN2C(=O)c3ccccc3C2C(=O)NC(C)CC)cc1 (stereo unspecified),-7%,4%,3%,9%,-3,-1%[0.00184 µM]
CCC(C)[C@H](N)c1cn([C@@H](Cc2ccc(O)cc2)C(=O)N2CCNCC2)nn1 (stereo partly specified),75%,-5%,2%,-7%,-4,26%
COCCCN(C(=S)Nc1cc(Cl)cc(Cl)c1)C(C)c1ccccn1 (stereo unspecified),3%,?,-3%,-16%,?,-9%
CCc1ccc(CN(C)C(=O)c2cc(S(=O)(=O)N3CCOCC3)ccc2N2CCCC2)cc1,?,-28%,0%,-3%,-24,12µM*
O=C(NCCCN1CCC(Cc2ccccc2)CC1)c1ccc2nc(N3CCOCC3)sc2c1,?,10µM*,0%,6%,0,10µM*
C=C[C@@H]1c2cc(C)ccc2N(S(=O)(=O)c2ccc(C)cc2)[C@H](c2ccccc2)C1(C#N)C#N,?,1%,-3%,-10%,-25,?
O=C(NCCc1ccccc1)C1c2ccccc2C(=O)N1Cc1cccs1 (stereo unspecified),?,-13%,1%,-3%,?,-29%
CCOc1ccc(NC(=O)C2CCCN(S(=O)(=O)c3c(C)noc3C)C2)cc1 (stereo unspecified),-28%,-3%,8%,-13%,-33,7%
CCN(CC)c1ncnc2c1ncn2[C@H]1CN(Cc2ccc(-c3ccccc3)cc2)C[C@@H](CO)O1,.,.,.,.,-17,.
C[C@H](CO)N1C[C@H](C)[C@@H](CN(C)C(=O)c2ccc3ccn(C)c3c2)OCc2cn(nn2)CCCC1=O,.,.,.,.,8,.
COc1ccc(-n2cnc3ccccc32)cc1,.,-18%,1%,-15%,-74*,32%
Nc1ccccc1Nc1ccccc1,?,7%,-7%,4%,-4,-10%
CC(=O)Nc1cc(N=Cc2ccc(O)cc2O)c(Cl)cc1Cl,16%,-2%,6%,?,.,-15%
CCN(CC)Cc1cc(Nc2c3ccccc3nc3c4ccccc4n(C)c23)cc(CN(CC)CC)c1O,.,?,.,.,-25,.
COc1ccc(-c2cc3ccccc3n2CC(O)CN2CCC(C)CC2)cc1 (stereo unspecified),41%,1%,-7%,8%,-18,?
Cc1c(/C(O)=C2/C(=O)C(=O)N(CCN3CCOCC3)C2c2ccccn2)cnn1-c1ccccc1 (stereo unspecified),?,3%,-2%,22µM*,-78*,110%
CCCCNC(=O)c1cc2c(=O)n3cccc(C)c3nc2n(Cc2ccccc2)c1=N,-9%,?,2%,-9%,-28,?
CSCCNCc1c(C(=O)N2CCOCC2)nc2c(C)cccn12,?,23%,0%,-17%[57.1 µM],-4,7%
Cc1nn(C)cc1C1C2=C(CC(C)(C)CC2=O)N(c2ccccc2)C2=C1C(=O)CC(C)(C)C2,3.7µM*,-2%,12%,-1%,-34,.
